Test results from the supplement of paper PMC10849652.
Of roughly 7,900 targets only a part is listed; those with a hit were picked by preference. About 0.6% of all pairs of compound and target were hits. A number with no mark means an inactive call.

Legend:
Test in all cases: log2 fold change, soluble protein after heating vs DMSO (PISA); higher = thermal stabilisation; K562 cells, 10 uM, 30 min; active = over 0.2 and 3.5 SD of the protein, either way, in both replicates (recomputed)
[1] = compound: C#Cc1cccc(Nc2ncnc3cc(OCCOC)c(OCCOC)cc23)c1 [erlotinib]
Procedure, shortened: (§1)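 Quantification of soluble protein used TMTpro 16plex LC-MS/MS, with channel sums equalised. Samples were the supernatant after 21,000xg for 90 min of pooled aliquots from K562 cells (2×10^6 cells/mL) treated with 10 μM compound for 30 min, heated for 3 min over 48°C-58°C, and extracted in PBS with 0.5% NP-40 at 4°C. Values, from duplicates, describe thermal stability against control samples on a log2 fold-change scale.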

[2] = compound: C/C(=N\NC(=O)C1=CC(=CC=C1)S(=O)(=O)N2CCOCC2)/C3=C(C=CC(=C3)Cl)O
Procedure, shortened: as §1

[3] = compound: C1=CC(=C(C=C1Cl)C2=NC3=NC=CN=C3C(=N2)NC4=CC=NC=C4)F
Procedure, shortened: as §1

[4] = compound: C1=CC(=CC=C1C2=NC3=C(N2)C=C(C=C3)C(=O)N)OC4=CC=C(C=C4)Cl
Procedure, shortened: as §1

[5] = compound: C1=CC2=C(C=CC(=C2)/C=C\3/C(=O)NC(=NCC4=CC=CS4)S3)N=C1
Procedure, shortened: as §1

[6] = compound: C1=CC2=NC=CN=C2C=C1/C=C/3\C(=O)NC(=O)S3
Procedure, shortened: as §1

[7] = compound: C1=CC=C(C=C1)C2=NC(=C(N2)C3=CC=NC=C3)C4=CC(=C(C=C4)Cl)O
Procedure, shortened: as §1

[8] = compound: C1=CC=C2C(=C1)C3=NNC4=CC=CC(=C43)C2=O
Procedure, shortened: as §1

[9] = compound: C1CCN(C1)C(=O)NC2=CC=CC(=C2)NC3=NC=C(C(=N3)NCCC4=CN=CN4)Br
Procedure, shortened: as §1

[10] = compound: C1CN(CCC1(CC2=CC=C(C=C2)Cl)N)C3=NC=NC4=C3C=CN4
Procedure, shortened: as §1

Chain of UniProt Q9NTJ5 (Q9NTJ5 whole entry, looked up): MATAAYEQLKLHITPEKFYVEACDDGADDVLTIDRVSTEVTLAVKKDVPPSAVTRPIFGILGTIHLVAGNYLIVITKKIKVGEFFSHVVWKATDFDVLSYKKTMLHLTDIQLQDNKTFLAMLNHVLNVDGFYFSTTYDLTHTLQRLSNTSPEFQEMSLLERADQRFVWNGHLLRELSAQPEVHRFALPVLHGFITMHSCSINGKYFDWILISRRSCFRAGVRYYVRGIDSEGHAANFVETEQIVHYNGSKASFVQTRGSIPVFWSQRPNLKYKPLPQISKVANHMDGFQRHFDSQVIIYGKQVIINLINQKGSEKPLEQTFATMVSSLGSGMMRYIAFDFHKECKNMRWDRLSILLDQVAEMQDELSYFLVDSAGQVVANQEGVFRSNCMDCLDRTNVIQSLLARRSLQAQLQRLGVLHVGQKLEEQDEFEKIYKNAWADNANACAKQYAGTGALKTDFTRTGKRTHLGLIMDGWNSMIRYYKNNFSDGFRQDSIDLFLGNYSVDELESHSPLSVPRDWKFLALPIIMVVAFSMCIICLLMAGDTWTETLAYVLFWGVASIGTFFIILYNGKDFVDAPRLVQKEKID
Chain of UniProt Q5T160 (Q5T160 whole entry, looked up): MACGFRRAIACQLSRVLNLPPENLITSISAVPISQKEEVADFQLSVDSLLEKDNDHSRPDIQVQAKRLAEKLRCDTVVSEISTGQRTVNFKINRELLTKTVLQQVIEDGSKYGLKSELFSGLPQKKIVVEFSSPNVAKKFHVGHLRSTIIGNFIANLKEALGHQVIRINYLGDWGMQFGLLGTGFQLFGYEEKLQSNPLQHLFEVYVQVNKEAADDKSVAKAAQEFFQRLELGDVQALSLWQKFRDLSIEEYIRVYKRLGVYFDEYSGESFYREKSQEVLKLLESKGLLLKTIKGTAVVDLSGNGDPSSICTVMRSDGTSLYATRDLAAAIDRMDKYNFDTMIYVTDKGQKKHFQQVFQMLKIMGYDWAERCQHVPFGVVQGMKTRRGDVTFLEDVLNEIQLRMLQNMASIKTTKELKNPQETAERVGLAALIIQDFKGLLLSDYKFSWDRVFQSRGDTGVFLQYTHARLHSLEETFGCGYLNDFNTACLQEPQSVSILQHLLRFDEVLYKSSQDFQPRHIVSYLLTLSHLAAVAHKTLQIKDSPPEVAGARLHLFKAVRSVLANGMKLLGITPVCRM
Chain of UniProt Q6NT16 (Q6NT16 whole entry, looked up): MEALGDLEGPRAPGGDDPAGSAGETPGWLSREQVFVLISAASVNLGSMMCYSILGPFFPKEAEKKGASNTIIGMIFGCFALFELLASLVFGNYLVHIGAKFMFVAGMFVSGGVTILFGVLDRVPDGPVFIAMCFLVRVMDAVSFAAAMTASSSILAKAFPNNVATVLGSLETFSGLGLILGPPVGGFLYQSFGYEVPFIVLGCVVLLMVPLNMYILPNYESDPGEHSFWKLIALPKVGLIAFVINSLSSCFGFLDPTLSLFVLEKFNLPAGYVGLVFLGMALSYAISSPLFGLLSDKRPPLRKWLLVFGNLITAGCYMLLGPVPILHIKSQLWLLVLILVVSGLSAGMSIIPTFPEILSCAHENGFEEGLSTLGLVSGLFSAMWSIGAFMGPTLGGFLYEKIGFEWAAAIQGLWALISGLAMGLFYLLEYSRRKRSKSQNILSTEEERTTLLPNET
Chain of UniProt P06400 (P06400 whole entry, looked up): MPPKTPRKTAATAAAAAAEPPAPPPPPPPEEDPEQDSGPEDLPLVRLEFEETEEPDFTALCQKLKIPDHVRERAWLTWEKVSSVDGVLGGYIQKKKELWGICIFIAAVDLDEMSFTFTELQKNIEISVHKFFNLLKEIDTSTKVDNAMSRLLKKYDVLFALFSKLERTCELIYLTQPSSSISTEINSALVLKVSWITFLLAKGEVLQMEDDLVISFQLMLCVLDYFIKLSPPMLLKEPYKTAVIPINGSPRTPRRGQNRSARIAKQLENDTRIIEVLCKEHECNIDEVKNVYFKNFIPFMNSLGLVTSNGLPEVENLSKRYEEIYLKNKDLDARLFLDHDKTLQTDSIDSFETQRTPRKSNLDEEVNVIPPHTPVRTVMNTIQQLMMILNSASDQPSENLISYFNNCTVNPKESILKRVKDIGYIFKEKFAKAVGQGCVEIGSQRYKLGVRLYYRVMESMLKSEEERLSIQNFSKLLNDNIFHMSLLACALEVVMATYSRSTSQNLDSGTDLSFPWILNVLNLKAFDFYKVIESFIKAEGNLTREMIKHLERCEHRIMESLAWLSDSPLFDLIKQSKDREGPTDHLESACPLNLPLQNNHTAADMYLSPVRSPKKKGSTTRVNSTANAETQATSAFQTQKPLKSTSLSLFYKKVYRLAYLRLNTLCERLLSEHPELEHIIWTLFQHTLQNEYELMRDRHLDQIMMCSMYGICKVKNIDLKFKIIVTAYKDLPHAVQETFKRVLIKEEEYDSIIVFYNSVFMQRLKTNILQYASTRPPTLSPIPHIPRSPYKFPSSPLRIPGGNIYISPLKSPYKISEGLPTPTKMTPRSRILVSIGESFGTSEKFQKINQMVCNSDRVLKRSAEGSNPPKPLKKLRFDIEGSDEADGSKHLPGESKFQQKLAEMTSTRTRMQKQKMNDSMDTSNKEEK
Chain of UniProt O15127 (O15127 whole entry, looked up): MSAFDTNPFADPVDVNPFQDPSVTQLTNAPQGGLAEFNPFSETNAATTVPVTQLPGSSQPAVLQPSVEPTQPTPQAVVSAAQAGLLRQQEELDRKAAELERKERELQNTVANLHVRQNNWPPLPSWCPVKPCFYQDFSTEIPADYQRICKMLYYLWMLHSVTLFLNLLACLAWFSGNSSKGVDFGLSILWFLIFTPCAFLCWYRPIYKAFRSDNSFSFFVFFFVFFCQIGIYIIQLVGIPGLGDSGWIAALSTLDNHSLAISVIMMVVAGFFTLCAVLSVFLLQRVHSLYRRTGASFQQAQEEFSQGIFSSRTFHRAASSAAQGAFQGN
Chain of UniProt P49756 (P49756 whole entry, looked up): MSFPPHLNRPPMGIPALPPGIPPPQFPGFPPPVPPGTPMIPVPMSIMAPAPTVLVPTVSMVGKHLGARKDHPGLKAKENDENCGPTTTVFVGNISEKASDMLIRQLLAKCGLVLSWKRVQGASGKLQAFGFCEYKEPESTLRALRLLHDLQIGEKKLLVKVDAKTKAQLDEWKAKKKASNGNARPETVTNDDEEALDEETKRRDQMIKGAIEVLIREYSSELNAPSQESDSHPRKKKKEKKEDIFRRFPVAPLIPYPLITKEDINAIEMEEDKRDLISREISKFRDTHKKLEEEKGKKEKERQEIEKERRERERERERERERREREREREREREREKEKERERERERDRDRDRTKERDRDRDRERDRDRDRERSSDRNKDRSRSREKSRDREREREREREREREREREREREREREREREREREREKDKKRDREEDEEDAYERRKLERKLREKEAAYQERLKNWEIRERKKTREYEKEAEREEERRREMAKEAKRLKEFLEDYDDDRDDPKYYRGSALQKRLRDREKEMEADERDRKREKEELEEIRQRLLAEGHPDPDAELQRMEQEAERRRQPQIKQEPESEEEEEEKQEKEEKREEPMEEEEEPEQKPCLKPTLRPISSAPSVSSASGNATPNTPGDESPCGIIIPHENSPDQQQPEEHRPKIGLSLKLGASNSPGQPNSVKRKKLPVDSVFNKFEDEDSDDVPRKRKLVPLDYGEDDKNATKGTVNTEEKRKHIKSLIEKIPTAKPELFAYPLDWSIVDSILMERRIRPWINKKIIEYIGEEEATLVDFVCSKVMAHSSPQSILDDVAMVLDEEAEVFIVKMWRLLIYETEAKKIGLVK
Chain of UniProt O75792 (O75792 whole entry, looked up): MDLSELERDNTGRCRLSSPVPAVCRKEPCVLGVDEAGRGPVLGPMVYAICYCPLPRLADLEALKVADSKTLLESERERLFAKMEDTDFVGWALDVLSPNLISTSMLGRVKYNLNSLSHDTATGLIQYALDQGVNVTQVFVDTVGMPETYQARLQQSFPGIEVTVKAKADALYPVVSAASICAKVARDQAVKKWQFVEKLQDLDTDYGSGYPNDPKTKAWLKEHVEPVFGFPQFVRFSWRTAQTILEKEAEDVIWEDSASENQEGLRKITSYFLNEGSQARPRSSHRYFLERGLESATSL
Chain of UniProt Q8IZQ5 (Q8IZQ5 whole entry, looked up): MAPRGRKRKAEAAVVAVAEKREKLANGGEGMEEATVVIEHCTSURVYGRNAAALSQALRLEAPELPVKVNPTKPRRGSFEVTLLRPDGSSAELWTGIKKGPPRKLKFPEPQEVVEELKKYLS
Chain of UniProt O43665 (O43665 whole entry, looked up): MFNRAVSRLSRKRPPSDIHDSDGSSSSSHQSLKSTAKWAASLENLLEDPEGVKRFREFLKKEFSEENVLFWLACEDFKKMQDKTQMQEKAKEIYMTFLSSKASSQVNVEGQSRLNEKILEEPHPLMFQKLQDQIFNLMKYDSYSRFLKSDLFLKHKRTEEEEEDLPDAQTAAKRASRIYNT
Chain of UniProt O95470 (O95470 whole entry, looked up): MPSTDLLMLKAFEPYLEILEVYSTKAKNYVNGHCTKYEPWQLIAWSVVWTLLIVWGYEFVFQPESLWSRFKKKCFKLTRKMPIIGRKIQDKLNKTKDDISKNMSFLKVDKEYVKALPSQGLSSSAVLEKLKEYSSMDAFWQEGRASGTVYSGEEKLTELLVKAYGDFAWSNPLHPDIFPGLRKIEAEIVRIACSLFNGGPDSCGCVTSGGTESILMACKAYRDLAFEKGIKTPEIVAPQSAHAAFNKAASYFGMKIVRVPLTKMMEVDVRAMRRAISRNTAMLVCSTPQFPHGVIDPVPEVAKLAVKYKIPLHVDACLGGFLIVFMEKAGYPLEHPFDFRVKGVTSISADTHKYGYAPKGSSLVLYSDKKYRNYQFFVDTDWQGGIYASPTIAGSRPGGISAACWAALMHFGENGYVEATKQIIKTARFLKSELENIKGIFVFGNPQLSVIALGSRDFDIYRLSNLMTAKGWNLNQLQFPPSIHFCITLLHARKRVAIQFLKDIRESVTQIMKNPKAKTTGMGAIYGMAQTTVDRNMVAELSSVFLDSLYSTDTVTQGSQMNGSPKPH

| Target | log2 fold change [1] | log2 fold change [2] | log2 fold change [3] | log2 fold change [4] | log2 fold change [5] | log2 fold change [6] | log2 fold change [7] | log2 fold change [8] | log2 fold change [9] | log2 fold change [10] |
| --- | --- | --- | --- | --- | --- | --- | --- | --- | --- | --- |
| SEPTIN5 (UniProt G3XAH0) | 0.009 | -0.251 | 0.146 | 0.076 | -0.022 | -0.035 | 0.014 | -0.24 | 0.009 | 0.049 |
| RETSAT (UniProt Q6NUM9) | 0.044 | -0.149 | 0.132 | 0.502 (active) | 0.052 | 0.002 | 0.056 | 0.144 | -0.126 | 0.194 |
| RSF1 (UniProt Q96T23) | 0.034 | 0.152 | 0.031 | 0.126 | 0.039 | 0.012 | 0.089 | -0.057 | 0.01 | 0.006 |
| RNASEH2A (UniProt O75792) | 0.041 | 0.085 | -0.062 | 0.019 | 0.119 | -0.038 | -0.026 | 0.065 | -0.016 | -0.115 |
| RGS10 (UniProt O43665) | -0.044 | 0.048 | 0.076 | 0.009 | -0.03 | 0.002 | 0.073 | -0.015 | -0.069 | 0.036 |
| RDH11 (UniProt Q8TC12) | -0.007 | -0.03 | 0.102 | 0.068 | 0.084 | -0.1 | 0.029 | 0.04 | -0.044 | -0.043 |
| SERINC1 (UniProt Q9NRX5) | -0.034 | -0.023 | -0.006 | 0.096 | -0.026 | 0.085 | 0.018 | 0.149 | 0.115 | -0.031 |
| RSL1D1 (UniProt O76021) | -0.115 | -0.156 | -0.504 | 0.073 | -0.054 | 0.057 | -0.141 | -0.086 | 0.016 | -0.193 |
| RPS25 (UniProt P62851) | -0.083 | -0.071 | -0.276 | 0.077 | -0.075 | -0.091 | -0.067 | 0.033 | 0.061 | -0.141 |
| RB1CC1 (UniProt Q8TDY2) | 0.119 | -0.066 | 0.102 | 0.046 | 0.211 | -0.07 | 0.015 | 0.03 | -0.024 | 0.022 |
| RECQL (UniProt P46063) | -0.019 | 0.072 | 0.066 | -0.005 | 0.046 | 0.004 | -0.004 | -0.003 | -0.062 | 0.01 |
| RBM25 (UniProt P49756) | 0.142 | -0.037 | -0.039 | -0.025 | -0.014 | 0.055 | -0.012 | -0.008 | -0.076 | -0.137 |
| RBM27 (UniProt Q9P2N5) | 0.034 | 0.079 | 0.003 | 0.022 | -0.039 | -0.01 | -0.067 | 0.022 | -0.061 | -0.128 |
| RARS2 (UniProt Q5T160) | 0.009 | 0.057 | 0.063 | 0.029 | 0.015 | 0.014 | 0.056 | 0 | 0.022 | 0.038 |
| SAFB2 (UniProt Q14151) | 0.015 | -0.135 | -0.294 | 0.071 | -0.148 | 0.049 | 0.014 | -0.015 | -0.037 | -0.041 |
| SCPEP1 (UniProt Q9HB40) | -0.002 | 0.017 | 0.064 | 0.015 | -0.024 | 0.058 | -0.013 | 0.017 | -0.012 | 0.079 |
| SGPL1 (UniProt O95470) | -0.038 | -0.019 | -0.088 | -0.047 | 0.05 | -0.029 | 0.01 | -0.001 | -0.035 | -0.145 |
| RPRD1B (UniProt Q9NQG5) | -0.065 | 0.086 | 0.036 | 0.028 | 0.063 | 0.052 | 0.042 | -0.005 | 0.009 | -0.046 |
| RPP25L (UniProt Q8N5L8) | 0.274 (active) | -0.004 | -0.029 | 0.031 | -0.001 | 0.041 | 0.014 | -0.065 | 0.01 | 0.01 |
| RBM48 isoform 2 (UniProt Q5RL73) | -0.048 | 0.017 | -0.065 | -0.026 | 0.053 | 0.055 | -0.144 | 0.042 | 0.118 | -0.115 |
| SLC18B1 (UniProt Q6NT16) | -0.011 | -0.09 | 0.067 | 0.06 | 0.108 | 0 | 0.12 | 0.002 | -0.037 | 0.081 |
| RPL38 (UniProt P63173) | 0.024 | -0.05 | -0.148 | 0.026 | -0.102 | -0.025 | -0.027 | 0.026 | 0.033 | -0.106 |
| RAC3 (UniProt P60763) | 0.05 | -0.016 | 0.029 | -0.042 | 0.009 | 0.02 | -0.009 | -0.09 | -0.007 | 0.005 |
| SACM1L (UniProt Q9NTJ5) | 0.005 | 0.1 | 0.109 | -0.061 | 0.039 | -0.007 | 0.077 | 0.009 | 0.001 | 0.068 |
| RB1 (UniProt P06400) | -0.007 | 0.041 | 0.012 | 0.016 | 0.124 | 0.04 | 0.034 | -0.114 | -0.065 | -0.02 |
| RNF167 (UniProt Q9H6Y7) | -0.133 | -0.073 | -0.069 | 0.052 | 0.025 | 0.025 | -0.004 | -0.07 | -0.018 | -0.009 |
| SCAMP2 (UniProt O15127) | 0.014 | 0.141 | 0.081 | 0.011 | -0.154 | 0.063 | 0.055 | 0.057 | -0.116 | 0.087 |
| SLC12A9 (UniProt Q9BXP2) | 0.023 | 0.03 | 0.039 | -0.013 | -0.04 | 0.021 | 0.016 | -0.015 | -0.019 | -0.012 |
| SELENOH (UniProt Q8IZQ5) | 0.032 | 0.013 | -0.013 | -0.003 | -0.297 (active) | -0.002 | 0.034 | 0.003 | -0.052 | 0.032 |
| RPS13 (UniProt P62277) | -0.156 | -0.17 | -0.544 | 0.088 | -0.11 | -0.053 | -0.088 | -0.015 | 0.101 | -0.184 |
